According to the supplement of paper PMC3334620:
Over roughly 33,000 sequences, “E-score (-0.5 to 0.5)” has its median near -0.04; the highest 2% begin near 0.36. This is one part of a sample in which the highest values are shown more often than they occur.

biological target: T1, Hmlalpha2 (UniProt P0CY09); experiment: PBM E-score (8-mer binding enrichment) (E-score (-0.5 to 0.5)); higher = stronger / more preferred TF binding; settings: protein concentration: 200 nM; construct: GST-full length
T1 sequence: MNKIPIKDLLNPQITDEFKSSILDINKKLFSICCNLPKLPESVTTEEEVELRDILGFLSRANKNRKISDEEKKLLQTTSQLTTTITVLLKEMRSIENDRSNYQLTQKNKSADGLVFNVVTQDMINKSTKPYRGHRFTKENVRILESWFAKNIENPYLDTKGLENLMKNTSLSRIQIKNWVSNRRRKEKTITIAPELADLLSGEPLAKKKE
Protocol: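 Universal 'all 10-mer' protein binding microarrays (Agilent AMADID 015681) probed with GST-tagged S. cerevisiae TFs (full-length or DBD) made by in vitro transcription/translation (PURExpress), about 100-200 nM. Bound TF was detected with fluorescent anti-GST. Each ungapped 8-mer (which stands for itself and its reverse complement) is scored by the PBM enrichment score (E-score), a modified Wilcoxon-Mann-Whitney statistic from -0.5 to +0.5, computed with the Universal PBM Analysis Suite. Scale: above 0.35 generally sequence-specific binding.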

Sequence | PBM E-score
ACATGTGC | 0.352
CCGTAAAA | 0.12
AAGGTGGT | -0.0621
ACTACATG | 0.43
GATGGACA | -0.0833
ATGTAGAA | 0.43
ATGGTTAA | 0.139
CTGGGATC | -0.141
GCGTCTCC | -0.033
AGAATCTG | -0.187
AATACGCT | 0.234
ATGTCAAG | 0.305
AAGGGATC | -0.156
CTTAAACA | 0.128
AACACGCG | 0.406
GGATCCTA | -0.154
ACCTAGTC | -0.177
ATGTTACG | 0.351
CTTGTTAA | 0.414
AATACATA | 0.444
CACACGTC | 0.166
CTCTGTAC | -0.00455
AGTGTCAA | 0.134
AAGCGTGG | -0.0995
GATAAACA | 0.212

Sequence | PBM E-score
CACTACAG | 0.126
CGTAGCAG | -0.129
GAAATGTA | 0.0891
CACTGTTA | 0.0828
CACACAGC | 0.201
TGCGTTAA | 0.397
ATACCTGG | -0.252
TCATCCCA | -0.231
AAAGCGAC | 0.0782
TGTGTTAA | 0.471
AGATGGTG | -0.0243
CCATGCTC | -0.13
GTATGTCA | 0.352
TAACTACA | 0.378
CGTACATA | 0.363
AATACACC | 0.307
GGTGTTTA | 0.112
CTACAGAG | 0.184
CGTGTATC | 0.332
CTGTATAC | 0.247
ACTTACAA | 0.29
GATTTTGA | 0.12
ATCGTGTA | 0.475
GATACATC | 0.169
AACACACG | 0.319

Sequence | PBM E-score
CCAACACA | 0.248
ACTACACA | 0.406
GTTATAGA | 0.368
TACGGCCA | -0.262
ACATGACG | 0.379
AATGTAAA | 0.434
GCGCGAAA | 0.189
CGTGTCAA | 0.438
CGCGTTAC | 0.212
CTACTACA | 0.304
ATAACATA | 0.437
AGAAGGCC | -0.213
CTGATGTA | 0.233
CACAGATC | -0.0314
CACCGCCG | -0.288
AGCGAGTC | -0.136
ACGGGTTG | -0.15
GTGCTCAA | 0.197
CTACAGCC | -0.113
CCGTGTCG | 0.233
GCCTGTAC | 0.101
CAAACCCG | -0.0693
GAATGTAA | 0.372
ATTAACCA | 0.0177
GCTGTCCA | -0.0572

Sequence | PBM E-score
AAGATCAG | -0.187
ATGTATTG | 0.416
ACATATGC | 0.123
TGGCGTAA | 0.108
GGATGTAC | 0.225
TTACAAAA | 0.266
GGTGGACA | -0.0373
ACACTACT | 0.105
TACTGTCA | -0.0966
ATACATAA | 0.392
CAAGTAGG | -0.0322
ACGTACAT | 0.381
CTCCCATC | -0.242
TCGTAAAA | 0.237
AGTGCAGG | -0.159
GTAAGTAC | 0.234
TGTTATAA | 0.399
AAGACACA | 0.183
AATGTATA | 0.315
CCAGGAGG | -0.191
CAGATCCA | -0.0975
AGCATGAG | 0.0355
CGTATACA | 0.377
ACGCGTAC | 0.345
AAGTAATA | 0.24

Sequence | PBM E-score
GGCGGTGA | -0.163
GATTCAAC | 0.0589
ACGAAAGA | -0.0344
CCGGTGCC | -0.378
TAAGGCCA | 0.0046
GGTCCGGA | -0.0474
AGTACATA | 0.401
CATGTAGC | 0.344
GTTACAAC | 0.258
AAGGAGCA | -0.237
CCTCAGCG | -0.255
ACATATGG | 0.104
ATATTCTG | 0.00643
GTTTCCCA | -0.0865
AACACACT | 0.313
AAATACAC | 0.431
CTTTTACC | 0.139
AATATTAC | 0.381
CATGGGGC | 0.0176
GACGTGTA | 0.41
ACTACGCT | 0.106
ACCTGAGT | 0.0645
GCTTCAAC | 0.0375
TCGTTGCA | 0.0513
AGCGTAAA | 0.22

Sequence | PBM E-score
ATGAGGAG | -0.187
TCAGCGGA | -0.169
CTCGTCAC | -0.0377
GATACGCA | 0.144
GTTATCCA | 0.0731
AAGTATCT | 0.0958
TATAAACA | 0.358
CCAACCCG | -0.242
CGACTTTA | 0.134
GTACCCTA | -0.0877
CTTAACAA | 0.307
CTATGCTC | -0.27
ATATGTTA | 0.384
GTGTTGGA | 0.224
CCCGTGTC | 0.168
GAGGTAAA | 0.228
CGTATCCA | -0.0445
AACACAAT | 0.373
CAGGAGCA | -0.173
ACAACCAT | 0.278
TAATTCGA | 0.121
ACTTTACA | 0.429
TCTTTGCA | 0.0746
CTACACGC | 0.428
AACACGGC | 0.359

Sequence | PBM E-score
CCCATGGA | -0.1
ACGTGTTA | 0.45
CTGTAATA | 0.286
AATATGTA | 0.386
AACATGCG | 0.399
ACACGCAA | 0.35
ACATGAAT | 0.371
ACAAACAT | 0.305
CTGTAAGC | -0.0257
CGCACCGC | -0.177
CCTTGTAG | 0.195
ATGTAAGA | 0.433
CCAGGCAG | -0.272
CGGAACCC | -0.13
CATGTCGG | 0.265
ATGTTGAC | 0.356
ATCTGAGC | -0.0204
AATTACAG | 0.307
CATGTTGA | 0.477
AACATGGA | 0.346
GACACGTC | 0.2
ATAACATG | 0.452
ATCCTCCA | -0.166
GAACCACA | 0.0162
ACTTGCCA | -0.0087
